Consider 12 molecules from PubChem BioAssay (NCATS).

Molecules are shown by their SMILES. Inconclusive results are not listed. Unmarked numbers belong to inactive results. Active and inactive are the calls of the source. Calls follow the shape of the dose curve; as a rule, active = well fitted inhibition curve with a large enough effect; inconclusive = small, poorly fitted or top-dose-only effect; inactive = flat fitted curve, though single readings scatter.
Potency is read from the fitted curve at half-maximal effect.

This assay concerns W2. The assay can be described thus: qHTS profiling for inhibitors of Plasmodium falciparum proliferation (AID 504749). Also: nearly all actives have a fitted effect of over 60% in size.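 As to activity, negative = inhibition: 0% = DMSO vehicle and full inhibition = artemisinin control.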 To be noted: P. falciparum in erythrocytes, SYBR Green DNA, 72 h; series mostly up to 28.7 µM; activity, negative = inhibition: at the top concentration. The source says: NIH National Institute of Allergy and Infectious Diseases [NIAID] NIH Chemical Genomics Center [NCGC] MLPCN Grant: None Assay Provider: Xinzhuan Su, NIAID NCGC Assay Overview: Plasmodium falciparum is a virulent malarial parasite that kills 1-2 million people worldwide each year. Transmitted by mosquitoes, the sporozoite form of the parasite enters the blood stream to infect hepatocytes, where they become merozoites that infect red blood cells (erythrocytes). Within erythrocytes, merozoites begin a […] cycle of growth and division, after which the parasite is released to infect new red blood cells. Gametocytes, which form within erythrocytes as well, circulate in the bloodstream and are ingested by the mosquito, thereby completing the life cycle. To profile malarial isolates for differential chemical responses and to identify inhibitors of malarial growth, an assay that measures P. falciparum growth and replication within erythrocytes was employed. This assay uses a DNA binding fluorescent dye (SYBR Green) to detect parasite DNA following cell lysis. Because mature erythrocytes lack DNA, only Plasmodium-derived DNA is detected.
NCGC Assay Protocol Summary: The SYBR Green viability assay was adapted from a method described previously (Plouffe et al., 2008). For screening 3 ul culture medium was dispensed into 1536 well black clear bottom plates (Aurora Biotechnologies) using a Multidrop Combi (Thermo Fisher Scientific Inc.), 23 nL compounds in DMSO were added by a pin tool (Kalypsys), and 5 ul of erythrocytes infected with P. falciparum (0.3% parasitemia, 2.5% hematocrit final concentration) were added. The plates were incubated at 37 C in a humidified incubator in 5% CO2 for 72 h, and 2 ul lysis buffer (20 mM Tris HCl, 10 mM EDTA, 0.16% saponin, 1.6% triton X, 10X SYBR Green I supplied as 10,000X […] by Invitrogen) was added to each well. The plates were mixed for 25 sec with gentle shaking and incubated overnight at room temperature in the dark. The following morning, fluorescence intensity at 485(14) nm excitation and 535(25) nm emission wavelengths was measured on an EnVision (Perkin Elmer) plate reader. Plate reads were normalized relative to the control inhibitor (0.29 uM artemisinin) and vehicle (DMSO) wells present on each plate and then corrected by an algorithm using vehicle-only control plates at the beginning and end of the compound plate stack.
With `CCCCCCCCCCCCCCCC[N+](C)(C)Cc1ccccc1`, the Potency is 4.26 µM (active).
As for `CC(NCCC(c1ccccc1)c1ccccc1)c1ccccc1` (configuration not stated), the Potency was 4.26 µM (active).
Same read-out and setting: for `CCCCCCCCCCCCCC[N+](C)(C)C` the value was 4.26 µM (active).
As for `O=S(=O)(O)c1ccc2nc(-c3ccccc3)[nH]c2c1`, the “activity, negative = inhibition” value is 3.1%.
Take `CN1CCC(Nc2ncc3ncnc(Nc4ccc(F)c(Cl)c4)c3n2)CC1`: the Potency was 5.36 µM (active).
Same read-out and setting: for `CN1CCCN(C(c2ccccc2)c2ccc(Cl)cc2)CC1` (configuration not stated) the value was 1.2 µM (active); for `Nc1c2ccccc2nc2ccccc12`, 8.49 µM (active).
Still for that read-out and setting: the result for `Nc1ccc2cc3ccc(N)cc3nc2c1` reads 7.57 µM (active); that for `CCCCCCCCCCCCCCCC[n+]1ccccc1`, 1.51 µM (active).
Turning to `Nc1ncnc2nc[nH]c12`, the “activity, negative = inhibition” value is -0.913%.
For `O=[N+]([O-])c1ccc(O)c2ncccc12`, the Potency is 10.7 µM (active).
On the same count and under the same terms, for `O=C(Nc1ccc(Cl)cc1)Nc1ccc(Cl)c(Cl)c1` the value was 3.01 µM (active).
